Results: the supplement of paper PMC6555819

What follows are sequences tested on LXRb:RXRa (NR concentration 270 nM, RXRa partner concentration 90 nM) (assay: PBM binding z-score (relative to random genomic background probes); higher = stronger binding; sequences stand for … in GC…GCGATTGACAGCGTAGAATGAAGG).
Protocol: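 Protein-binding microarray (Agilent 4x180K custom design, double-stranded 60-nt probes: 5' GC cap, 34-nt variable region, 24-nt constant primer region; full probe sequence given). Purified or IVT nuclear receptor:RXRα heterodimers (3:1 NR:RXRα, mostly 270:90 nM) or homodimers were incubated for 1 h in PBS with 2% milk and no ligand, then detected with Alexa488 antibodies. Fluorescence from o1-orientation probes (~5 replicates averaged) was converted to z-scores against 500 random hg19 background probes. Variable regions are seed direct-repeat (DR0–DR5) sites, all their single-nucleotide variants and half-site ablations.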

Sequence	PBM binding z-score
ATATGTAGGTTAGGGTCAGTCAGAAAGTAGGGAA	3
TAGCCTAGGTCGTTCAGGGGCCAGTATAGAAAGC	0.582
ACTTAAGGGTCAACGAGGTTATAGCACGCGTATA	5.33
AGCGAAAGGTCGAGGTGAGTATAGAGAAAGGGAA	2.7
ATCGAAAGGTCTAAGGTGAGTATACCCACCCGAA	0.196
CGTACAAGGTCAAAGGTCAGTGAAGAGATGACGG	6.66
GCTAGTTGGTCAGTAAAAGGTGACACACCGGTCG	0.263
CGAACTAGGTCGAGGACAGTGAATCTCCGCACGC	-0.262
CCTCGGAGGTCAACAGGAGGTCAGAGCTGCCAGA	5.75
ATCTCTAGGTTAAGATAGTTCAGTGAATGCAAAT	3.33
AATACAAGGTCATCGTAGGCCAGAGTACGCACAG	5.13
GGAACGAGGGCATTCGAGTTCATAGCATGGCGAT	3.44
TAGCCTAGGTCATGGGCCAGTGTACCACGCGAAC	2.46
CCTACTGGGCCGTTCAGAGGTCATTGATCATATG	3.55
CCTACGGGGCCACGAAAGGTCATTGATTCAGTGA	5.02
AGTCAAAGTTCATCTAGGTCACGTAAGATATGCT	4.9
AGAATGGGGTTATACGTAGATCAGGGAAGAAAGT	4.38
CAGCATAGGTCAGGGCCAGTATAGGAGGAACGTT	1.98
TCTAGTTGGTCTAAGGTCACACACTCGAAATGCG	4.1
ACTCGGTGGACAAAGGTCAGAGCTACGCCAGTGA	2.99

Sequence	PBM binding z-score
CTCGAAAGGTCGTGCTCAGATGAGTATACCAAAC	3.44
ATCGAAAGGTCGACGAGGTGAGTAAACACCGTTT	2.87
GCTGCTAGGTCAACTGATGGTCAACTAAAGCTCG	2.47
GGAACGAGGTCATTCGAGTTGATAGCATGGCGAT	4.8
CAAACTAGGTCAAGGTCTAAGTCGGTTTGTGCCA	1.6
TTACCAAGGTGAAAGGTCGTTGCTGCACGCCTTG	2.89
CGTCCAAGGTCACGGTCAGTGAAAGAGACTCGAA	4.76
CGAACTAGGTCGTCCAGGACAGTGAATACATTGA	0.123
CAAACTAGGTCACAAAAGGTCAAAGTCGAATGAC	7.76
TGAATGAGGTTAAATATCAGGGAACGTGGCGTCG	1.79
TCTATTAGTTGATTAGGGCAACCGAAACAGCGGA	0.544
TAGCCTAGTTCATGCGGGCCAGTATAGTGTCGGC	-0.398
CCTACTGGGCCACTAAAGGTCATTGATTCAGTGA	5.49
CGAACGAGGTCATGAGTTGATAGCAAATGCCGAT	4.51
CCTACTGGTCCAAGGTCATTGATCAGTCAAAGCA	3.52
GGAACGAGGTCAAGTTGATAGCAGAGTTTGATGG	5.3
CCTTACGGGTCACTGACAGGTTATAGCGTTTGGA	3.4
ACTCGGATGACAAAGGTCAGAGCTACGCCAGTGA	3.36
CGAACAAGGTCATTGACAGGACAGTGAATAGTAA	4.62
CGAACTAGGTCATTGACAGGACAGTGGATAGTAA	1.97
